# The sample as a whole holds a higher share of hits than the screen did.
# ALR H2O2 inh: inhibitors of human ALR sulfhydryl oxidase, primary screen, biochemical, H2O2 detection, HRP-luminol luminescence, single point. FAD-linked sulfhydryl oxidase ALR (Homo sapiens), P55789. purified ALR, DTT oxidation. inhibition, % (concentration not given with the values). 3.8% of 290,000 active. AID 485317, 2010;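 active means mean replicate inhibition above about 79%, with every replicate also reaching it, limit read from the data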
# CendR NRP1 mod: modulators of CendR peptide binding to NRP-1, primary screen, biochemical, fluorescence polarization, uHTS; inhibition, % at 25 µM; AID 602438, 2012; FAM-RPARPAR peptide binding to NRP-1; Neuropilin-1 (Homo sapiens), O14786; 0.85% of 360,000 active;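 active means inhibition or corrected inhibition above about 18%, plus a signal ratio from 0.5 to 1.5, limit read from the data, passing the limit was not always enough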
# PDI turbidity: inhibitors of human PDI, primary screen, biochemical, turbidity, single point, plate reader; Protein disulfide-isomerase (Homo sapiens), P07237; PDI insulin aggregation turbidity, A650, 90 min; inhibition, % at 10 µM; 0.052% of 350,000 active;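 active means mean inhibition across replicates of 30% or more, whatever share of single replicates reach that level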
# Target sequence (P07237 whole entry, looked up): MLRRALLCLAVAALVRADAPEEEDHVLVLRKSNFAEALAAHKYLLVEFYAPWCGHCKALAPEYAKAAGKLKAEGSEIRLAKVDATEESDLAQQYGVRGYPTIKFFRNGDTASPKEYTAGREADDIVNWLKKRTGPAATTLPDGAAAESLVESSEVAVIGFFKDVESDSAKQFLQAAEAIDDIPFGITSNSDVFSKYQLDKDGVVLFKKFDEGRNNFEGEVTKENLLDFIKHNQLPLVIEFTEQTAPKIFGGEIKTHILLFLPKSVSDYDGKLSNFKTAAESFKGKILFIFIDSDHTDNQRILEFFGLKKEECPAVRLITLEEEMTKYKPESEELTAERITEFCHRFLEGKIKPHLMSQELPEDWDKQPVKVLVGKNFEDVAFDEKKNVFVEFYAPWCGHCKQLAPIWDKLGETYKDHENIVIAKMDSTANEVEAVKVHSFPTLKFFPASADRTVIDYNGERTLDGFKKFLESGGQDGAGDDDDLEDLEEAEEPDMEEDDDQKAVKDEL
# ARNT TACC3 PPI: disruptors of ARNT/TACC3 protein interaction, primary screen, biochemical, AlphaScreen, single concentration | Transforming acidic coiled-coil-containing protein 3 (Homo sapiens), Q9Y6A5 | AlphaScreen His-ARNT PAS-B/GST-TACC3 binding, luminescence; TACC3 fragment carries E629A point mutation | inhibition, % at 9.99 µM | 0.66% of 390,000 active;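 active means mean inhibition of replicates at least 50% and at least half of replicates each reaching 50%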;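 further: 0% = complete ARNT plus TACC3 wells and 100% = ARNT alone without TACC3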
# PglD inh: C. jejuni PglD acetyltransferase inhibitors, primary screen, biochemical, DTNB colorimetric, single point; 0.098% of 360,000 active; purified PglD enzyme, DTNB colorimetric CoA detection; inhibition, % at 12.5 µM; in the data active means inhibition above about 16%, passing the limit was not always enough
# ERp5 block: inhibitors of ERp5-driven insulin aggregation, primary screen, biochemical, turbidity, absorbance 650 nm, single point | Protein disulfide-isomerase A6 (Homo sapiens), Q15084 | 90 min | inhibition, % at 9.99 µM | 0.05% of 350,000 active;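 active means mean replicate inhibition above about 25%, with every replicate also reaching it, limit read from the data, passing the limit was not always enough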
# Active calls of the source: *; · = no result shown.
SMILES,ALR H2O2 inh,CendR NRP1 mod,PDI turbidity,ARNT TACC3 PPI,PglD inh,ERp5 block
Nc1cc(=O)n(Cc2ccccc2)c(=O)n1-c1ccc(Cl)cc1,-4,36*,0,-4,·,2
COc1cccc(CNc2ccc(F)c([N+](=O)[O-])c2)c1O,98*,2,0,-2,·,-2
Cc1ccc(NC(=O)N/C=C/c2ccco2)cc1C,87*,-63,-1,3,3,·
COCCn1c(=O)[nH]c2cc(C(=O)N3CCN(c4ccc(OC)cc4)CC3)ccc2c1=O,96*,2,15,1,-3,0
COc1cccc(C(=O)N2CCCC(Nc3ccc(C)c(C)c3)C2)c1 (stereo unspecified),98*,-7,3,10,-1,5
CCN(CC)CC(=O)Nc1ccc2c(c1)Nc1ccccc1CC2,99*,-26,-4,22,0,21
CC1(C)S[C@@H]2[C@H](NC(=O)C(C(=O)O)c3ccccc3)C(=O)N2[C@H]1C(=O)O (stereo partly specified),·,-26,8,3,1,·
CCCNC(=O)N1C[C@@H](C)[C@@H](OC)CN(C)C(=O)c2ccc(NC(C)=O)cc2OC[C@H]1C,·,·,·,-6,7,0
CCn1c(SCC(=O)Nc2ccc3[nH]c(=O)[nH]c3c2)nc2ccccc21,99*,3,0,-2,3,2
COc1ccccc1/C=N/Nc1cc(C)nc2ccc(C)cc12,99*,4,0,3,1,6
CCN(CC)CCNC(=O)CS(=O)Cc1nc(-c2ccc(C)cc2)oc1C (stereo unspecified),99*,-14,2,-2,2,·
CN(C)/C=C1\C(=O)Nc2ccccc21,99*,-1,8,-6,-6,·
C[C@@H]1CN([C@@H](C)CO)C(=O)c2cc(C#CC3CCCC3)cnc2O[C@H]1CN(C)C(=O)c1ccncc1,·,·,·,-2,5,-1
CCOc1ccc(NC(=O)CN2CCN(CC(=O)Nc3cccc(F)c3)CC2)cc1,-14,4,-10,3,-6,·
CCOC(=O)c1cc(-c2ccccc2)sc1NC(=S)Nc1cccc(C)n1,-6,43*,11,-4,4,·
C[C@@H]1CN([C@H](C)CO)C(=O)Cc2cc(NC(=O)CCC(F)(F)F)ccc2O[C@H]1CN(C)S(=O)(=O)c1ccc(F)cc1,·,·,·,-15,0,8
COC(=O)/C(=N/Nc1cccc(C)c1)N1CCCc2ccccc21,99*,4,9,-16,·,·
COc1ccc(/C=N/Nc2nc3ccccc3o2)cc1O,99*,4,-5,44*,-2,·
O=C(CSc1ccc2nnc(-c3ccccn3)n2n1)Nc1ccccc1C(F)(F)F,-6,3,3,52*,-1,9
CCOc1ccc(NC(=O)CSC2=NCCN2)cc1,99*,-11,9,-2,·,-2
CC(C)c1nnc(NC(=O)C2CCCCC2)s1,0,-1,·,-1,4,-7
Cc1cc(Nc2ccccc2)nc2cc(O)ccc12,96*,1,-4,-12,-2,-7
C[C@@H]1CCCCO[C@@H](CN(C)C(=O)Cc2ccccc2)[C@H](C)CN([C@H](C)CO)C(=O)c2cc(NS(=O)(=O)c3ccc(Cl)cc3)ccc2O1,·,·,·,·,2,2
Cc1ccccc1NC(=O)Cn1c(C)nc2ccc(N)cc2c1=O,-30,24*,-10,6,1,7
Cn1cc(/C=N/Nc2ccccc2)c2ccccc21,-20,-6,-7,30,·,-2
SMILES,ALR H2O2 inh,CendR NRP1 mod,PDI turbidity,ARNT TACC3 PPI,PglD inh,ERp5 block
O=S(=O)(N[C@@H]1CC[C@H](CCn2cc(C3(O)CCCC3)nn2)O[C@H]1CO)c1ccc(F)cc1,·,·,·,-7,-1,-1
CC1(c2ccc(OC(F)F)cc2)NC(=O)N(CC(=O)Nc2ccc(OC(F)F)cc2)C1=O (stereo unspecified),-5,18*,9,-1,-2,-1
CC(C)Cn1cnc2sc3c(c2c1=N)CCCC3,-3,13,14,·,·,·
CCOc1cccc2cc(-c3csc(NC(=O)CCC(=O)NCCCN4CCC(C)CC4)n3)c(=O)oc12,99*,·,·,·,·,·
C[C@H](CO)N1C[C@H](C)[C@@H](CN(C)C(=O)c2cc(Cl)cc(Cl)c2)OCc2ccccc2-c2ccccc2C1=O,·,·,·,·,·,-2
O=C(/C=C/c1ccco1)NCC1OCCc2ccccc21 (stereo unspecified),98*,-43,14,-2,7,·
CC=Cc1ccc2n(c1=O)C[C@H]1[C@H](CO)[C@@H](C(=O)N(C)C)[C@@H]2N1C(=O)c1ccc(F)cc1 (mixture of isomers),·,·,·,-1,-2,-2
C1=C(c2ccc(-c3ccccc3)cc2)Nc2ncnn2C1c1ccco1 (stereo unspecified),·,144,20,3,-4,·
COc1cccc(-n2c(CCn3nc(C)c([N+](=O)[O-])c3C)n[nH]c2=S)c1,85*,-1,10,0,·,2
CO[C@@H]1CN(C)C(=O)c2ccc(NC(C)=O)cc2OC[C@H](C)N(C(=O)CN(C)C)C[C@@H]1C,·,·,·,3,8,·
CN=C1S/C(=C\c2ccc(O)c(Br)c2)C(=O)N1C,96*,-7,-29,-1,-1,-5
Cc1csc(SCC(=O)Nc2nc(-c3ccccc3)cs2)n1,52,-3,3,1,-1,·
CCOC(=O)N1CCC(NC(=O)CSCc2nc(-c3ccccc3Cl)oc2C)CC1,62,7,2,-5,0,7
CC(Oc1ccc(Br)cc1)C(=O)NNC(=O)CCN1CCN(c2ccccc2)CC1 (stereo unspecified),95*,1,2,0,0,-10
Cc1ccc(CNc2ccc(N3CCOCC3)cc2)cc1,99*,6,2,27,5,7
CCOC(=O)C1=C(C)NC2=C(C(=O)CCC2)C1c1cccnc1 (stereo unspecified),-20,4,-2,-4,2,·
COC(=O)c1cccc(NC(=O)c2ccc(S(=O)(=O)N(C)c3ccccc3OC)cc2)c1,·,0,-11,·,-1,4
CCOc1cc(/C=N/N2C(=O)NC3(CCCCC3)C2=O)cc(Br)c1O,60,-3,-2,-1,·,-3
C[C@H]1CCCCO[C@H](CN(C)S(=O)(=O)c2ccccc2)[C@@H](C)CN([C@@H](C)CO)C(=O)c2cc(NC(=O)Nc3ccc(F)cc3)ccc2O1,·,·,·,5,3,-11
